Article PMC4336329 (PLoS ONE, 2015)
Hit rate of the full screen: of about 310,000 compounds, about 14,000 (4.5%) showed an effect of 50% or more. Effects have a minus sign here. This excerpt belongs to a sample that is enriched for strong results.
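Note: peak tail current of the secondary pulse compared with the same well before compound.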

The compounds below were run against human ether-à-go-go-related gene (hERG) potassium channel (human, UniProt Q12809) (assay: primary screen, population patch clamp on CHO cells stably expressing hERG; higher = less effect of the substance).
human ether-à-go-go-related gene (hERG) potassium channel, sequence (Q12809 whole entry, looked up): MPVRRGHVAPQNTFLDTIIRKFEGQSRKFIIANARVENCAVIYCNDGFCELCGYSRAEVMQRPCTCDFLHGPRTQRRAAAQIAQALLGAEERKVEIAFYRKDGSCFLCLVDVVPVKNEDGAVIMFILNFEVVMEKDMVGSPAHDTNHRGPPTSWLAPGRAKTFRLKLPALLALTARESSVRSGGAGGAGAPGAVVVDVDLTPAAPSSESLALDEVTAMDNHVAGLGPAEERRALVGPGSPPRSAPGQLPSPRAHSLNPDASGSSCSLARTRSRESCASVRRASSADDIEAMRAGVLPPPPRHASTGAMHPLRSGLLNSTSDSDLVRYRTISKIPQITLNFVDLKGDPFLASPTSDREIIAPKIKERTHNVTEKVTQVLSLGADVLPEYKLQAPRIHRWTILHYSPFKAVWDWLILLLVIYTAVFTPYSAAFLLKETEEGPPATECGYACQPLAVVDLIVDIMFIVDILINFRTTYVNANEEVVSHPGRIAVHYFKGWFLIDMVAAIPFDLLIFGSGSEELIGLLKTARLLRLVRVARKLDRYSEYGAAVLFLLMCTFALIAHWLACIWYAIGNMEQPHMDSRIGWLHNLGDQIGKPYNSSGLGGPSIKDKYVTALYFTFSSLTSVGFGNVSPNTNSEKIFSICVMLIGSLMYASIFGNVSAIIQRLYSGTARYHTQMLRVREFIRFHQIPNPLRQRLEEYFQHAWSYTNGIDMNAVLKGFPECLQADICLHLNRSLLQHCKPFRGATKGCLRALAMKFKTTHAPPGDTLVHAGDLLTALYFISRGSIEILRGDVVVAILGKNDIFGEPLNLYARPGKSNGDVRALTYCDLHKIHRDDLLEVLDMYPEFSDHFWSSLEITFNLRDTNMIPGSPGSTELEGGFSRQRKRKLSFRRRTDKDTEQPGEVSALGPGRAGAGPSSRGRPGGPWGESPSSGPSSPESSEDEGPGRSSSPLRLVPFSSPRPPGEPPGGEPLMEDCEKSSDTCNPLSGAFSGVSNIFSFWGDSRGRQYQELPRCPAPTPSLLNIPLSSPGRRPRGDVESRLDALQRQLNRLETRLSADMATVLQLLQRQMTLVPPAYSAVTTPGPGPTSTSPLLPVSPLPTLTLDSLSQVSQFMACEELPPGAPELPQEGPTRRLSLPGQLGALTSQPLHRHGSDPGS
`COc1cc(C)c(CN2CCC(n3nccc3NC(=O)C3CCOC3)CC2)cc1C` (centres unmarked) was tested, and the “hERG current change (%, negative = inhibition) at 10uM” value was -18.2%.
`CCCCCN(C(=O)NC(=O)NC(C)CC)S(C)(=O)=O` (centres unmarked) was tested, and the “hERG current change (%, negative = inhibition) at 10uM” value was 9.23%.
With `CCN(CC)S(=O)(=O)c1ccc(S(=O)(=O)N2CCN(C(=O)c3ccco3)CC2)cc1` the “hERG current change (%, negative = inhibition) at 10uM” value was 4.56%.
With `O=C(Cc1ccc(S(=O)(=O)N2CCCC2)s1)N1CCN(c2ccc(F)cc2)CC1` the “hERG current change (%, negative = inhibition) at 10uM” value was -56.2%.
For `CN1CCCCC1CCN1c2ccccc2Sc2ccc(S(C)=O)cc21.O=S(=O)(O)c1ccccc1` (centres unmarked), the “hERG current change (%, negative = inhibition) at 10uM” value was -56%.
In the case of `Cc1cccc(C)c1OCC(O)CN1CCc2ccccc2C1.Cl` (centres unmarked), the “hERG current change (%, negative = inhibition) at 10uM” value is reported as -64.2%.
`Cc1cc(C)c2c(N)c(S(=O)(=O)Cc3ccccc3)sc2n1` was tested, and the “hERG current change (%, negative = inhibition) at 10uM” value was -33.3%.
In the case of `CCC(=O)NCCCc1nc(-c2ccccc2)no1`, the “hERG current change (%, negative = inhibition) at 10uM” value is reported as 5.95%.
`O=C(N/N=C/c1cc([N+](=O)[O-])ccc1O)C1CC1` was tested, and the “hERG current change (%, negative = inhibition) at 10uM” value was 9.47%.
`Cc1ccoc1C(=O)NCCNc1ccc(Cl)cc1[N+](=O)[O-]` was tested, and the “hERG current change (%, negative = inhibition) at 10uM” value was -30.5%.
In the case of `CCCCn1c(N)c(N(CC(C)C)C(=O)c2ccc(S(=O)(=O)N3CCCCCC3)cc2)c(=O)[nH]c1=O`, the “hERG current change (%, negative = inhibition) at 10uM” value is reported as 9.58%.
`O=C(COC(=O)c1ccccc1Oc1ccccc1)NCc1ccco1` was tested, and the “hERG current change (%, negative = inhibition) at 10uM” value was -19.1%.
With `O=C(CCc1nnc2n(Cc3ccc(F)cc3)c(=O)c3ccccc3n12)N1CCN(c2ccccn2)CC1` the “hERG current change (%, negative = inhibition) at 10uM” value was -79.2%.
`CCc1ccc(NC(=O)C(=O)N/N=C(\C)CC(=O)Nc2ccccn2)cc1` was tested, and the “hERG current change (%, negative = inhibition) at 10uM” value was -8.33%.
With `C/C(=N/NC(=O)CSc1nc2ccccc2s1)c1ccncc1` the “hERG current change (%, negative = inhibition) at 10uM” value was -24%.
In the case of `c1csc(CNc2nc3ccccc3n2CCN2CCOCC2)c1`, the “hERG current change (%, negative = inhibition) at 10uM” value is reported as -28%.
In the case of `CC1(OC(=O)CCc2ccccc2)C(=O)C=C2C=C(c3ccc(C#N)cc3)N(CCc3c[nH]c4ccccc34)C=C2C1=O` (centres unmarked), the “hERG current change (%, negative = inhibition) at 10uM” value is reported as -7.98%.
With `NCC(O)COCCC12CC3CC(CC(C3)C1)C2` (centres unmarked) the “hERG current change (%, negative = inhibition) at 10uM” value was -1.48%.
For `CCOCCCNC(=O)C(c1ccc(OC)cc1)N(Cc1ccc2c(c1)OCO2)C(=O)c1cnccn1` (centres unmarked), the “hERG current change (%, negative = inhibition) at 10uM” value was 8.96%.
With `COc1ccc(NC(=O)CN2CCN(C3c4ccccc4-c4ccccc43)CC2)c(OC)c1` the “hERG current change (%, negative = inhibition) at 10uM” value was -10.5%.
For `CCOC(=O)C1(Cc2ccccc2)CCN(Cc2cccc3c2OCO3)CC1`, the “hERG current change (%, negative = inhibition) at 10uM” value was -36.7%.
In the case of `Cc1cccn2c(=O)c(/C=C(\C#N)C(=O)NCc3ccco3)c(N3CCCCC3)nc12`, the “hERG current change (%, negative = inhibition) at 10uM” value is reported as -37.8%.
With `O=S(=O)(NCC(c1cccnc1)N1CCN(c2ccc(F)cc2)CC1)c1ccccc1` (centres unmarked) the “hERG current change (%, negative = inhibition) at 10uM” value was -53.2%.
`CC(Oc1ccccc1)C(=O)N1CCN(c2ccc(N3CCCCC3)nn2)CC1` (centres unmarked) was tested, and the “hERG current change (%, negative = inhibition) at 10uM” value was -28.5%.
With `O=C(c1cc2c(=O)oc3ccccc3c2s1)N1CCOCC1` the “hERG current change (%, negative = inhibition) at 10uM” value was -0.51%.
`Cc1cc(S(=O)(=O)N2CCc3ccccc3C2)ccc1F` was tested, and the “hERG current change (%, negative = inhibition) at 10uM” value was 7.2%.
In the case of `Cc1ccc(-c2csc(NC(CO)c3nc4ccccc4n3CCOCCO)n2)cc1` (centres unmarked), the “hERG current change (%, negative = inhibition) at 10uM” value is reported as -47.3%.
In the case of `Cc1ccccc1CS(=O)(=O)CCC(=O)NCCCN1CCOCC1`, the “hERG current change (%, negative = inhibition) at 10uM” value is reported as -10.6%.
In the case of `CCn1ccnc1CN1CCCC(C(=O)c2ccc3c4c(cccc24)CC3)C1` (centres unmarked), the “hERG current change (%, negative = inhibition) at 10uM” value is reported as -77.4%.
With `CCN1C(=O)c2ccc(C(=O)Nc3ncc(C)s3)cc2C1=O` the “hERG current change (%, negative = inhibition) at 10uM” value was 6.29%.
`CN(CC(=O)Nc1ccc(C(N)=O)cc1)CC(=O)Nc1ccccc1Cl` was tested, and the “hERG current change (%, negative = inhibition) at 10uM” value was -5.04%.
In the case of `O=c1c(Cc2ccc(F)cc2)c(O)ccn1Cc1ccc(Cl)cc1Cl`, the “hERG current change (%, negative = inhibition) at 10uM” value is reported as 6.08%.
`Cc1ccccc1-c1cc(C(=O)NCc2ccco2)n(CC2CC(c3cccnc3)=NO2)n1` (centres unmarked) was tested, and the “hERG current change (%, negative = inhibition) at 10uM” value was -15.6%.
In the case of `CCn1c(SCC(=O)Nc2cc(C)on2)nnc1-c1ccc(S(=O)(=O)N2CCN(C)CC2)cc1`, the “hERG current change (%, negative = inhibition) at 10uM” value is reported as -23.1%.
`CC(C)N(CCCNC(=O)CC1Oc2ccccc2NC1=O)Cc1ccccc1` (centres unmarked) was tested, and the “hERG current change (%, negative = inhibition) at 10uM” value was -26.3%.
With `COc1ccc2[nH]cc(C(=O)CN(C)C)c2c1` the “hERG current change (%, negative = inhibition) at 10uM” value was 9.06%.
In the case of `Cc1nn(C)c(Cl)c1CN1CCC(CO)(CCOc2ccccc2)CC1`, the “hERG current change (%, negative = inhibition) at 10uM” value is reported as -54.7%.
In the case of `CC(C)NCCCOc1ccc(Cl)cc1Br.O=C(O)C(=O)O`, the “hERG current change (%, negative = inhibition) at 10uM” value is reported as -54.4%.
For `CCC(Sc1nc2cc3c(cc2c(=O)n1Cc1ccco1)OCO3)C(=O)NCCOC` (centres unmarked), the “hERG current change (%, negative = inhibition) at 10uM” value was -63.6%.
With `COc1ccccc1NS(=O)(=O)c1cccc(N=C2N=C(N)c3ccccc32)c1` the “hERG current change (%, negative = inhibition) at 10uM” value was 11.7%.
`O=C(CCc1ccc(S(=O)(=O)N2CCOCC2)cc1)N/N=C/c1ccc(O)c(O)c1O` was tested, and the “hERG current change (%, negative = inhibition) at 10uM” value was 18.9%.
For `COc1ccc(N2CCN(CC(O)COc3cc(C)cc(C)c3)CC2)cc1.Cl` (centres unmarked), the “hERG current change (%, negative = inhibition) at 10uM” value was -48.8%.
For `CSc1nnc(C)c(=O)n1COC(=O)COc1ccc2ccccc2c1`, the “hERG current change (%, negative = inhibition) at 10uM” value was -7.33%.
`Cc1ccc(S(=O)(=O)NC(C)(C)CN2CCC(Cc3ccccc3)CC2)cc1.O=C(O)C(=O)O` was tested, and the “hERG current change (%, negative = inhibition) at 10uM” value was -64.8%.
`CN(C)CCNC(=O)/C(=C/c1ccc(-c2cccc([N+](=O)[O-])c2)o1)NC(=O)c1ccccc1` was tested, and the “hERG current change (%, negative = inhibition) at 10uM” value was -75.4%.
`Cc1cccc(C)c1NC(=O)CN(C)CC(=O)Nc1sc2c(c1C(N)=O)CCC2` was tested, and the “hERG current change (%, negative = inhibition) at 10uM” value was -33.9%.
In the case of `CC(=O)Cc1nsc(NC(=O)c2ccc(-c3cc(C(F)(F)F)ccc3Cl)o2)n1`, the “hERG current change (%, negative = inhibition) at 10uM” value is reported as 22.7%.
In the case of `Cc1cccc(-c2nnc(SCC(=O)O)n2Cc2ccccc2)c1`, the “hERG current change (%, negative = inhibition) at 10uM” value is reported as -6.26%.
With `CCOC(=O)C1CCCN(Cc2nc(N)nc(Nc3ccccc3OC)n2)C1` (centres unmarked) the “hERG current change (%, negative = inhibition) at 10uM” value was -70.8%.
`CCOC(=O)CNC(=O)N(CCOC)CC1CCCN(C2Cc3ccccc3C2)C1` (centres unmarked) was tested, and the “hERG current change (%, negative = inhibition) at 10uM” value was -28.5%.
In the case of `Cc1ccc(NC(=O)CSCC(=O)OC(C)C(=O)Nc2ccc(S(N)(=O)=O)cc2)c(C)c1` (centres unmarked), the “hERG current change (%, negative = inhibition) at 10uM” value is reported as 5.08%.
For `Cc1ccc(-c2nn(-c3ccccc3)cc2CO)o1`, the “hERG current change (%, negative = inhibition) at 10uM” value was -0.28%.
`CC(Oc1ccc2c3c(c(=O)oc2c1)CCC3)C(=O)NC1CCN(Cc2ccccc2)CC1` (centres unmarked) was tested, and the “hERG current change (%, negative = inhibition) at 10uM” value was -47.9%.
In the case of `Cc1ccc(C(=O)COC(=O)CNS(=O)(=O)c2ccc(C)cc2)cc1`, the “hERG current change (%, negative = inhibition) at 10uM” value is reported as 12.4%.
With `CCN(CC)S(=O)(=O)c1cccc(-c2nnc(SCC(N)=O)n2CCc2ccccc2)c1` the “hERG current change (%, negative = inhibition) at 10uM” value was -37.3%.
With `COc1ccc(CCN(C)Cc2cccc3ccccc23)cc1OC` the “hERG current change (%, negative = inhibition) at 10uM” value was -73.8%.
